Laboratory results from PubChem BioAssay (Tox21).
Results filed as inconclusive are left out. A call without a number means that no potency is given here. Values without a mark were called inactive. Calls of active or inactive are those of the source. Calls come from the whole dose curve; as a rule, active = well fitted cell-killing curve with a large enough effect in the repeat runs; inconclusive = weak or mixed curves, or effect the other way; inactive = no such curve, though single readings can be large or run the other way.

assay: qHTS assay to identify small molecule agonists of the RXR signaling pathway - cell viability counter screen (AID 1159529); settings: RXR-alpha-bla HEK293T viability, CellTiter-Glo, 16 h; series mostly up to 76.8 µM; note: nearly all actives have a fitted effect of over 50% in size
Source text: National Center for Advancing Translational Sciences [NCATS]
NIH Chemical Genomics Center [NCGC]
U.S. Environmental Protection Agency [EPA]
National Institutes of Environmental Health Sciences [NIEHS]
National Toxicology Program [NTP]
U.S. Food and Drug Administration [FDA]
The Retinoid X receptor (RXR), a nuclear hormone receptor expressed in liver, spleen, placenta, epidermis, central nervous system. These receptors are able to form homo and heterodimers with other nuclear receptors and due to this heterodimerizing ability, RXR functions as master regulators producing diverse physiological effects. Three subtypes of RXR exist; alpha, beta and gamma. Retinoid X receptor alpha (RXR-alpha) has potential roles in metabolic signaling pathways, skin alopecia, dermal cysts, cardiac development, insulin sensitization etc. Therefore screening environmental chemicals on RXR-alpha signaling can be used for the studies focused on such therapeutic applications. For quantification of RXR-alpha ligands signaling, GeneBLAzer RXR alpha-UAS-bla HEK 293T (Life Technologies, Carlsbad, CA) cells containing a beta-lactamase reporter-gene under control of Retinoid X receptor-alpha response element were used to screen Tox21 10K library. The cytotoxicity of the Tox21 compound library against the RXR-alpha HEK 293T cell line was tested in parallel by measuring cell viability using CellTiter-Glo assay (Promega Corporation, Madison, WI) in the same wells.
Tox21 Assay Protocol Summary:
RXR-alpha HEK 293T cells were dispensed at 2,000 cells/6 uL of assay medium containing 2% charcoal-stripped FBS using a Multidrop Combi (ThermoFisher Scientific, Waltham, MA) dispenser. The assay was performed in black wall/clear-bottom 1536-well plates (Greiner Bio-One North America Inc. Monroe, NC). Tetraoctyl ammonium bromide was used as a positive control in the cytotoxicity screen. After the assay plates were incubated at 37 C and 5% CO2 for 5 hr, 23 nL of compounds dissolved in DMSO, positive control or DMSO only were transferred to the assay plate by a Pintool station (Kalypsys, San Diego, CA). The assay plates were incubated at 37 C and 5% CO2 for 16 hr. One uL of LiveBLAzer B/G FRET substrate (Life Technologies) was added using a Flying Reagent Dispenser (FRD) (Aurora Discovery, San Diego, CA) and the plates were incubated at room temperature for 2 hr. Fluorescence intensity (405 nm excitation, 460/530 nm emission) was measured using an Envision plate reader (PerkinElmer, Shelton, CT). For cytotoxicity, 4 uL/well of CellTiter-Glo reagent was added into the assay plates using an FRD. After 30 min incubation at room temperature, the luminescence intensity was measured using a ViewLux plate reader (PerkinElmer).
Potency is the fitted concentration of half-maximal effect.

Structure (SMILES) | Potency | activity change, negative = cytotoxicity
O=S(c1cc(Cl)cc(Cl)c1O)c1cc(Cl)cc(Cl)c1O | inactive | –
CC[N+](C)(CC)CCOC(=O)C(O)(c1ccccc1)C1CCCCC1 (stereo not given) | inactive | –
CCCCC | inactive | –
Nc1ccc(S(=O)(=O)Nc2ccccc2)cc1 | inactive | –
C[C@@H]1C[C@H]2[C@@H]3CCC4=CC(=O)C=C[C@]4(C)[C@@]3(F)[C@@H](O)C[C@]2(C)[C@@]1(O)C(=O)COC(=O)c1ccncc1 | inactive | –
CNCCCCOc1ccccc1Cc1ccccc1 | inactive | –
NCC(=O)O | – | 4.74% [at 15.8 µM]
CCCCc1nc2cccnc2n1Cc1ccc(-c2ccccc2-c2nnn[nH]2)cc1 | inactive | –
C[C@@H](c1ncncc1F)C(O)(Cn1cncn1)c1ccc(F)cc1F (stereo not given in full) | inactive | –
CC(COCCO)OCCO (stereo not given) | inactive | –
COc1cc2nc(N3CCN(C(=O)C4COc5ccccc5O4)CC3)nc(N)c2cc1OC (stereo not given) | inactive | –
COc1cc2nc(N(C)CCCNC(=O)C3CCCO3)nc(N)c2cc1OC (stereo not given) | inactive | –
O=C(O)C(S)C(S)C(=O)O (stereo not given) | inactive | –
CCCCCCOC(=O)NC(=N)c1ccc(NCc2nc3cc(C(=O)N(CCC(=O)OCC)c4ccccn4)ccc3n2C)cc1 | 10.7 µM (active) | –
c1ccc(-c2ccccn2)nc1 | inactive | –
Cc1cccc(C)c1OCC(=O)N[C@@H](Cc1ccccc1)[C@@H](O)C[C@H](Cc1ccccc1)NC(=O)[C@H](C(C)C)N1CCCNC1=O | 23.9 µM (active) | –
CCCCO | inactive | –
CN1C[C@H]2c3ccccc3Oc3ccc(Cl)cc3[C@@H]2C1 | inactive | –
NS(=O)(=O)c1ccc(N2CCCCS2(=O)=O)cc1 | inactive | –
C=C(C)C(=O)OCCOCC | inactive | –

Structure (SMILES) | Potency | activity change, negative = cytotoxicity
CCN(CC)CCNC(=O)c1cc(Br)c(N)cc1OC | inactive | –
C/C(=C(\CCOP(=O)(O)O)SC(=O)c1ccccc1)N(C=O)Cc1cnc(C)nc1N | – | -1.63% [at 6.97 µM]
O=P(O)(OCc1ccccc1)OCc1ccccc1 | inactive | –
Cc1[nH]c(C)c(Cl)c(=O)c1Cl | – | 7.97% [at 15.8 µM]
C=CC(=O)OCCOc1ccccc1 | inactive | –
COc1ccc(C(=O)c2ccc(OC)cc2O)c(O)c1 | inactive | –
CC1OC(=O)C(C)OC1=O (stereo not given) | inactive | –
O=C(O)CNCC(=O)O | – | 3.65% [at 6.97 µM]
O=C1OC(=O)C2C3C=CC(C3)C12 (stereo not given) | inactive | –
O=C(Cl)c1cc(C(=O)Cl)cc(C(=O)Cl)c1 | inactive | –
CC(CSC(=O)c1ccccc1)C(=O)N1C[C@@H](Sc2ccccc2)C[C@H]1C(=O)O (stereo not given in full) | – | -1.14% [at 15.8 µM]
CCCCCCCC/C=C\CCCCCCCC(=O)OCC | inactive | –
Cc1cc(C(=O)O)ccc1[N+](=O)[O-] | inactive | –
c1cc(CCCc2ccncc2)ccn1 | inactive | –
O=C(O)c1ccccc1Cl | inactive | –
CN(C)c1ccc(/C=C/c2ccc([N+](=O)[O-])cc2)cc1 | – | -5.22% [at 6.97 µM]
CCC(C)c1cc(C(C)(C)C)c(O)c(C(C)(C)C)c1 (stereo not given) | inactive | –
CCCCCCc1ccc(-c2ccc(C#N)cc2)cc1 | inactive | –
CC(C)C[C@H]1C(=O)N2CCC[C@H]2[C@]2(O)O[C@](NC(=O)[C@@H]3C=C4c5cccc6[nH]c(Br)c(c56)C[C@H]4N(C)C3)(C(C)C)C(=O)N12 | inactive | –
Cc1ccc(N=Nc2c(O)c(C(=O)O)cc3ccccc23)c(S(=O)(=O)O)c1 | inactive | –
